Results taken from PubChem BioAssay AID1159580 (chemical genetic matrix, 2015).
“And” between values parts separate entries of the source, which are not always exact repeats. Equal entries are not always repeated. The whole screen tested about 5,500 compounds, of which about 2,000 (36%) were called active. About 18% were inconclusive and are not listed. Cut-off read from the data, not from the text of the source: active = normalized growth mostly below about 0.91 (no sharp cut-off); inconclusive = no clear call, values can overlap the other calls; inactive = mostly above about 0.92. This is one part of the list.

Assay: chemical genetic growth profiling, strain panel (AID 1159580);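 note: tested at 20 µM; growth read once vehicle control cultures reached saturation at 30 °C; 1 = growth at the plate median or of vehicle wells; lower values mean less growth of the strain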
Conditions: S. cerevisiae deletion strains, growth OD

Measured: normalized growth

CN1CCC[C@@H]1CCO[C@](C)(c1ccccc1)c1ccc(Cl)cc1
active: locus YAL021C, strain ccr4, stronger effect = lower value 0.88 | locus YAL026C, strain drs2, stronger effect = lower value 0.62 | locus YBR021W, strain FUR4, stronger effect = lower value 0.671 | locus YDR137W, strain rgp1, stronger effect = lower value 1.24 [resistant] | locus YDR388W, stronger effect = lower value 0.911 | locus YER015W, strain faa2, stronger effect = lower value 0.798 | locus YER155C, strain BEM2 (second series), stronger effect = lower value 0.818 | locus YFR010W, strain ubp6, stronger effect = lower value 0.898 | locus YGR135W, strain pre9, stronger effect = lower value 0.879 | locus YGR229C, strain SMI1, stronger effect = lower value 0.491 | locus YGR252W, strain gcn5, stronger effect = lower value 0.688 | locus YHR027C, strain rpn1, stronger effect = lower value 0.904
0.843 (active) and 0.985 (inactive): locus YHR030C, strain SLT2, stronger effect = lower value
inactive: locus YAL013W, strain DEP1, stronger effect = lower value 0.998 | locus YAL030W, strain snc1, stronger effect = lower value 1 | locus YBL061C, strain skt5, stronger effect = lower value 0.998 | locus YBR009C, strain hhf1, stronger effect = lower value 0.957 | locus YBR023C, strain chs3, stronger effect = lower value 0.949 | locus YBR171W, strain sec66, stronger effect = lower value 0.997 | locus YBR229C, strain ROT2, stronger effect = lower value 1.01 | locus YBR231C, strain swc5, stronger effect = lower value 0.984 | locus YBR279W, strain paf1, stronger effect = lower value 0.964 | locus YCL011C, strain gbp2, stronger effect = lower value 0.959 | locus YCL016C, strain dcc1, stronger effect = lower value 0.968 | locus YCL029C, strain bik1, stronger effect = lower value 0.991 | locus YCL069W, strain vba3, stronger effect = lower value 0.969 | locus YCR088W, strain abp1, stronger effect = lower value 0.999 | locus YDL005C, strain med2, stronger effect = lower value 1 | locus YDL035C, strain GPR1, stronger effect = lower value 0.913 | locus YDL040C, strain nat1, stronger effect = lower value 1 | locus YDL074C, strain BRE1, stronger effect = lower value 0.817 | locus YDL101C, strain DUN1, stronger effect = lower value 1.01 | locus YDL134C, strain PPH21, stronger effect = lower value 1.01 | locus YDL185W, strain tfp1, stronger effect = lower value 0.99 | locus YDL192W, strain arf1, stronger effect = lower value 1.01 | locus YDR001C, strain nth1, stronger effect = lower value 1.02 | locus YDR069C, strain doa4, stronger effect = lower value 0.955 | locus YDR101C, strain arx1, stronger effect = lower value 0.988 | locus YDR150W, strain NUM1, stronger effect = lower value 1.02 | locus YDR159W, strain sac3, stronger effect = lower value 1.01 | locus YDR162C, strain NBP2, stronger effect = lower value 0.993 | locus YDR195W, strain ref2 1.08 | locus YDR297W, strain sur2, stronger effect = lower value 0.998 | locus YDR318W, strain mcm21, stronger effect = lower value 0.984 | locus YDR334W, strain swr1, stronger effect = lower value 1.01 | locus YDR335W, strain msn5, stronger effect = lower value 0.987 | locus YDR392W, strain spt3, stronger effect = lower value 0.866 | locus YDR502C, strain sam2, stronger effect = lower value 0.97 | locus YEL003W, strain gim4, stronger effect = lower value 0.952 | locus YEL037C, strain rad23, stronger effect = lower value 0.993 | locus YEL061C, strain CIN8 (second series), stronger effect = lower value 1 | locus YEL061C, strain CIN8, stronger effect = lower value 1 | locus YER016W, strain bim1, stronger effect = lower value 0.992 | locus YER110C, stronger effect = lower value 0.999 | locus YER111C, strain swi4, stronger effect = lower value 1.02 | locus YER155C, strain BEM2, stronger effect = lower value 1.03 | locus YER167W, strain BCK2, stronger effect = lower value 1 | locus YGL078C, strain dbp3, stronger effect = lower value 0.99 | locus YGL086W, strain mad1, stronger effect = lower value 0.973 | locus YGL167C, strain pmr1, stronger effect = lower value 1.02 | locus YGL173C, strain kem1, stronger effect = lower value 0.955 | locus YGL227W, strain vid30, stronger effect = lower value 0.996 | locus YGL240W, strain doc1, stronger effect = lower value 0.919 | locus YGL248W, strain PDE1, stronger effect = lower value 1.01 | locus YGL253W, strain hxk2, stronger effect = lower value 0.916 | locus YGR078C, strain PAC10, stronger effect = lower value 0.95 | locus YHR013C, strain ard1, stronger effect = lower value 0.856 | locus YHR079C, strain IRE1 (second series), stronger effect = lower value 0.994 | locus YHR079C, strain IRE1, stronger effect = lower value 0.992 | locus YHR094C, strain hxt1, stronger effect = lower value 0.994 | locus YHR129C, strain ARP1, stronger effect = lower value 1.01 | locus YHR142W, strain chs7, stronger effect = lower value 0.884 | locus YHR200W, strain rpn10, stronger effect = lower value 1 | locus YIL066C, strain RNR3, stronger effect = lower value 0.978 | locus YIL073C, strain SPO22, stronger effect = lower value 0.904 | locus YIL125W, strain kgd1, stronger effect = lower value 0.999 | locus YIR030C, strain dcg1, stronger effect = lower value 0.993 | locus YJL092W, strain hpr5, stronger effect = lower value 0.982 | locus YJL095W, strain BCK1 (second series), stronger effect = lower value 0.923 | locus YJL115W, strain asf1, stronger effect = lower value 0.999 | locus YJL129C, strain trk1, stronger effect = lower value 0.921 | locus YJL134W, strain LCB3, stronger effect = lower value 1.01 | locus YJL154C, strain vps35, stronger effect = lower value 0.996 | locus YJL164C, strain tpk1, stronger effect = lower value 0.937 | locus YJL166W, strain qcr8, stronger effect = lower value 0.94 | locus YJL168C, strain set2, stronger effect = lower value 1 | locus YJL187C, strain SWE1 (second series), stronger effect = lower value 0.987 | locus YJL187C, strain SWE1, stronger effect = lower value 0.992 | locus YJR043C, strain POL32, stronger effect = lower value 1.03 | locus YJR066W, strain TOR1, stronger effect = lower value 0.97
0.745 (active) and 0.991 (inactive): locus YJL095W, strain BCK1, stronger effect = lower value
